Tests used:
[1] = tested on: Vero E6 infected with SARS-CoV-2; experiment: morphology score (similarity to uninfected cells); higher = more like uninfected cells; conditions: 24 h
[2] = tested on: Vero E6 infected with SARS-CoV-2; experiment: inhibition of SARS-CoV-2 cytopathic effect; higher = more antiviral protection, active = above 15; conditions: 48 h

C[C@]12CC[C@H](O)CC1=CC[C@@H]1[C@@H]2CC[C@]2(C)C(=O)CC[C@@H]12 (10 µM)
0.0986: morphology score [1]

Cc1ccc(S(=O)(=O)/C=C/C#N)cc1
inactive: inhibition of SARS-CoV-2 cytopathic effect ([2]; 1 nM) 0.18% | inhibition of SARS-CoV-2 cytopathic effect ([2]; 8.33 nM) -2.24% | inhibition of SARS-CoV-2 cytopathic effect ([2]; 100 nM) 0.01% | inhibition of SARS-CoV-2 cytopathic effect ([2]; 833.33 nM) 4.59%
active: inhibition of SARS-CoV-2 cytopathic effect ([2]; 10000 nM) 18.8%

CC(C)(S)C(N)C(=O)O (stereo in doubt) [penicillamine-(racemic)]
inactive: inhibition of SARS-CoV-2 cytopathic effect ([2]; 1 nM) -0.3% | inhibition of SARS-CoV-2 cytopathic effect ([2]; 8.33 nM) -1.45% | inhibition of SARS-CoV-2 cytopathic effect ([2]; 100 nM) -0.335% | inhibition of SARS-CoV-2 cytopathic effect ([2]; 833.33 nM) -1.03% | inhibition of SARS-CoV-2 cytopathic effect ([2]; 10000 nM) -0.18%

CNCc1cc(-c2ccccc2F)n(S(=O)(=O)c2cccnc2)c1 [vonoprazan]
inactive: inhibition of SARS-CoV-2 cytopathic effect ([2]; 1 nM) -3.91% | inhibition of SARS-CoV-2 cytopathic effect ([2]; 8.33 nM) -1.43% | inhibition of SARS-CoV-2 cytopathic effect ([2]; 100 nM) -1.96% | inhibition of SARS-CoV-2 cytopathic effect ([2]; 833.33 nM) -1.21% | inhibition of SARS-CoV-2 cytopathic effect ([2]; 10000 nM) -4.64%

CCCCCOc1ccc(-c2ccc(-c3ccc(C(=O)N[C@H]4C[C@@H](O)[C@@H](O)NC(=O)[C@@H]5[C@@H](O)[C@@H](C)CN5C(=O)[C@H]([C@@H](C)O)NC(=O)[C@H]([C@H](O)[C@@H](O)c5ccc(O)cc5)NC(=O)[C@@H]5C[C@@H](O)CN5C(=O)[C@H]([C@@H](C)O)NC4=O)cc3)cc2)cc1 [anidulafungin]
inactive: inhibition of SARS-CoV-2 cytopathic effect ([2]; 1 nM) -3.73% | inhibition of SARS-CoV-2 cytopathic effect ([2]; 8.33 nM) 0.49% | inhibition of SARS-CoV-2 cytopathic effect ([2]; 100 nM) 1.56% | inhibition of SARS-CoV-2 cytopathic effect ([2]; 833.33 nM) 0.77% | inhibition of SARS-CoV-2 cytopathic effect ([2]; 10000 nM) -2.12%

Cc1ccccc1-n1c(Cn2ncc3c(N)ncnc32)nc2cccc(C)c2c1=O
inactive: inhibition of SARS-CoV-2 cytopathic effect ([2]; 1 nM) -1.01% | inhibition of SARS-CoV-2 cytopathic effect ([2]; 8.33 nM) 0.63% | inhibition of SARS-CoV-2 cytopathic effect ([2]; 100 nM) 0.62% | inhibition of SARS-CoV-2 cytopathic effect ([2]; 833.33 nM) -3.58%
active: inhibition of SARS-CoV-2 cytopathic effect ([2]; 10000 nM) 54.3%

Source: the supplement of paper PMC13380429
